In all, about 69,000 compounds went through this assay and about 8,600 (12%) showed an effect of 50% or more. The list comes from a sample in which strong results are over-represented; it also holds similar structures and randomly drawn compounds.
Tested on: Plasmodium berghei
Assay: Screen against P. berghei liver stage (PbLuc), transformed with Luciferase, at 10uM
Assay type: functional, HepG2
Details: tested at 10 uM

Row | SMILES | INHIBITION [%]
1 | Cc1nc(-c2ccccc2)sc1CSC(C)C(N)=O (stereo unspecified) | -48.3
2 | Cc1cnc2n(c1=O)C(CC(=O)NCc1cccs1)CS2 (stereo unspecified) | 6.09
3 | Cc1noc(C)c1CN(C)C(=O)NC1CCC(O)CC1 (stereo unspecified) | 40.15
4 | CCN(CC)c1nc(Nc2cccc(C(=O)O)c2)nc2ccccc12 | 5.18
5 | N#CCSCCCN1CCCC(C(=O)N2CCCCCC2)C1 (stereo unspecified) | 35.5
6 | CCn1ccnc1CNc1nccc(-c2c(C)nn(C)c2C)n1 | -47.8
7 | Cn1cc(C#N)c(=O)n(CC(O)c2ccccc2F)c1=O (stereo unspecified) | -4.185
8 | O=C([C@@H]1C[C@@H]2CCN(Cc3ccc4c(c3)OCO4)C[C@@H]2O1)N1CCCC1 | 33.4
9 | Cc1nc(C2CCCN2Cc2cc(=O)n(C)c(=O)n2C)no1 (stereo unspecified) | 15.3
10 | CCC[C@H]1CN(Cc2ccc(N(C)C)nc2)C[C@@H]1NC(=O)CSC | 33.1
11 | CC(=O)N1CCC(c2cccc(NC3CCOCC3)n2)CC1 | 11.8
12 | N#CC1(NC(=O)COC(=O)Cc2cc(Cl)c3c(c2)OCCO3)CCCC1 | 38.9
13 | CO[C@H]1CCN(C(=O)c2cc(C)on2)C[C@@H]1Cc1ccccc1 | 2.58
14 | NC(=O)C1CCCN1C(=O)c1cccc2c1OCO2 (stereo unspecified) | -27.3
15 | CCN(CC)Cc1cc(=O)n2c(n1)CN(C(=O)c1ccnnc1)CCC2 | -20.2
16 | CO[C@H]1CC[C@H]2[C@H]1OCCN2C(=O)c1nn(C)c2ccccc12 | 47.4
17 | Cc1ccc(C(=O)N2CCn3cc(CN4CCCCC4)nc3C2)o1 | 17.4
18 | CCCc1n[nH]c(C2CN(Cc3nnc(C4CC4)n3C)CCO2)n1 (stereo unspecified) | 50.1
19 | CCc1cnc(N2C[C@H](OCc3csc(C)n3)[C@H]3COC[C@H]32)nc1 | 40.8

Row | SMILES | INHIBITION [%]
20 | Nc1cc(-c2c[nH]nc2C2CCCN2CCCc2ccccc2)ccn1 (stereo unspecified) | 17.8
21 | CCOCC(O)CN1CCN(C(=O)c2cccc(OC)c2)CC1 (stereo unspecified) | -33.7
22 | O=C(c1cnn2ccccc12)N1CCCC(OCc2ccccn2)C1 (stereo unspecified) | 15.7
23 | O=C(NC[C@H]1OC[C@@H](NC2CCC2)[C@@H]1O)c1cccs1 | 18.4
24 | CC(SCCS(C)(=O)=O)c1nc(Cc2ccccc2)no1 (stereo unspecified) | 13.5
25 | CC(c1ccco1)N(C(=O)NCc1ccon1)C1CC1 (stereo unspecified) | 72.6
26 | CCOC(=O)c1cc2n(n1)CCCO2 | 57.6
27 | Cn1nc(C2CCCN(Cc3cccs3)C2)c2nccnc21 (stereo unspecified) | -0.902
28 | NC(=O)[C@H]1CCCN(c2nccc(-c3ccncc3)n2)C1 | 10
29 | COC[C@]1(O)CCN(C(=O)c2cccc(CN(C)C)c2)CC1(C)C | 54.7
30 | O=C(N1CCCC1)N1CCC2(CCN(Cc3ccccn3)C2=O)C1 (stereo unspecified) | 15.6
31 | O=C(CCc1cccc(Cl)c1Cl)N1CCOCC1c1ncon1 (stereo unspecified) | 33.8
32 | COc1cccc(-c2n[nH]cc2-c2nc(CC3CCN(C)CC3)no2)c1 | 59.7
33 | CN1CCOC(CNC(=O)Cc2coc(-c3ccccc3)n2)C1 (stereo unspecified) | -33.9
34 | Cc1cc(C[C@@H]2CCC[C@H]2NCc2cc(F)ccc2F)on1 | -1.85
35 | Cc1ccc(C(CNCc2ncc[nH]2)N2CCOCC2)s1 (stereo unspecified) | 60.3
36 | CN(Cc1cc(Br)cn1C)C(=O)Cc1cccnc1 | -91.4
37 | COc1ccc(CNC(=O)C2=NN(c3ccc(C)cc3)C(=O)CN2)cc1 | 79.5
38 | COc1cc(C2SC(C)=Nc3c2c(=O)[nH]n3C2CCCC2)ccc1O (stereo unspecified) | 24.7

Row | SMILES | INHIBITION [%]
39 | O=c1[nH]c(NCCO)nc2c1C1(CCCC1)Cc1ccccc1-2 | 62.3
40 | COc1c(CNCc2cccc(Cn3cncn3)c2)c(C)nn1C | -21.8
41 | c1ccc(-c2ncc3c(n2)C2(CCN(c4ncccn4)C2)COC3)cc1 (stereo unspecified) | -39.1
42 | CCCc1ccc(S(=O)(=O)NC(=O)CCc2cscn2)cc1 | 16.2
43 | O=C(c1ccccn1)N1CCN(c2ccc(-c3cccnc3)nn2)CC1 | 21.6
44 | Cn1ccnc1-c1nc(NC2CCCC2)ncc1-c1cccc(F)c1 | 63.8
45 | Nc1cnc(-c2cccc3c2CCNC3)cn1 | -0.178
46 | CC(C)(C)c1cc(CN2C[C@@H]3CC[C@H]2CN(Cc2ccccn2)C3)n[nH]1 | -2.73
47 | CC(C)N(CCNC(=O)c1[nH]nc2ccc(I)cc12)C(C)C | 58.2
48 | Cc1ccc(C(=O)N2CCCC2c2nnc3n2CCCCC3)s1 (stereo unspecified) | 13
49 | O=C1CCC2(CCC(NC3CCOCC3)CC2)N1Cc1ccccc1 (stereo unspecified) | -47.9
50 | c1ccc2nc(N3CCCC3c3nnc4n3CCCCC4)cnc2c1 (stereo unspecified) | 42.8
51 | CN1C(=O)C2(CCN(CC3CCC3)C2)c2ccccc21 (stereo unspecified) | 88.2
52 | Cc1noc(C)c1CCC(=O)N1CCCC(n2cccn2)C1 (stereo unspecified) | 37.4
53 | CC(CN1CCOC1=O)NC(=O)c1cccc(C#N)c1 (stereo unspecified) | 42.1
54 | Cc1cc(NCCS(C)(=O)=O)nc2cc3c(cc12)CCC3 | 41.5
55 | CCS(=O)(=O)N1CCCC2(CCCN2Cc2cccc(F)c2)C1 (stereo unspecified) | -22.1
56 | Cc1cccc(CNc2cc(C3CCCNC3)ccn2)n1 (stereo unspecified) | 50.45

— ChEMBL document CHEMBL4513216, “Probing the Open Global Health Chemical Diversity Library for Multistage-Active Starting Points for Next-Generation Antimalarials” (ACS Infect Dis, 2020)
